# Article PMC11006913
# Residue numbers refer to the chain shown, from its start.
# How the values were obtained:
# Experiment in all cases: PBM; 200 nM protein, PBS
# Details in all cases: dsDNA, one strand shown
# VENTX [1] = molecular target: T1, VENTX (Homo sapiens, UniProt O95231 78-163, R121Q)
# T1 sequence: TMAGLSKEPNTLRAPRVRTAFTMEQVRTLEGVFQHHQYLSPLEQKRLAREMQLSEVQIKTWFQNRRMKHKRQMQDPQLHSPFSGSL
# VENTX [2] = molecular target: T2, VENTX (Homo sapiens, UniProt O95231 78-163)
# T2 sequence: T1 sequence with Q44R
# VENTX [3] = molecular target: T3, VENTX (Homo sapiens, UniProt O95231 78-163, Y115F)
# T3 sequence: T1 sequence with Y38F, Q44R
# HOXD13 [4] = molecular target: HOXD13 (Homo sapiens, UniProt P35453 263-343, T313R)
# Sequence of HOXD13 (Homo sapiens, UniProt P35453 263-343, T313R) (P35453 263-343 T313R): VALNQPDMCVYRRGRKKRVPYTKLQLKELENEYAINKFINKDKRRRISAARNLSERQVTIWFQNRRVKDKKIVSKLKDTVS
# NKX2-6 [5] = molecular target: T4, NKX2-6 (Homo sapiens, UniProt A6NCS4 118-204)
# T4 sequence: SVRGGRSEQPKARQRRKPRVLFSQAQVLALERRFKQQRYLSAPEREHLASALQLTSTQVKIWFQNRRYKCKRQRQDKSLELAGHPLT
# HOXD13 [6] = molecular target: HOXD13 (Homo sapiens, UniProt P35453 263-343)
# Sequence of HOXD13 (Homo sapiens, UniProt P35453 263-343) (P35453 263-343): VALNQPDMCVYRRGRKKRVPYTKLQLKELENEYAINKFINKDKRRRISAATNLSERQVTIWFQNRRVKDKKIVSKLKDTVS
# HOXD13 [7] = molecular target: HOXD13 (Homo sapiens, UniProt P35453 263-343, T313A)
# Sequence of HOXD13 (Homo sapiens, UniProt P35453 263-343, T313A) (P35453 263-343 T313A): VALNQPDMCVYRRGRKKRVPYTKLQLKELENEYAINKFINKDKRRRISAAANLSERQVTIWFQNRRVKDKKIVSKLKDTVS
# NKX2-6 [8] = molecular target: T5, NKX2-6 (Homo sapiens, UniProt A6NCS4 118-204, F151L)
# T5 sequence: T4 sequence with F34L
# VAX1 [9] = molecular target: VAX1 (Homo sapiens, UniProt Q5SQQ9 86-172)
# Sequence of VAX1 (Homo sapiens, UniProt Q5SQQ9 86-172) (Q5SQQ9 86-172): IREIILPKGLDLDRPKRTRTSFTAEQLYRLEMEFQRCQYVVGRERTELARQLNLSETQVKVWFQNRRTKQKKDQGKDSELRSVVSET
# VAX1 [10] = molecular target: VAX1 (Homo sapiens, UniProt Q5SQQ9 86-172, T142I)
# Sequence of VAX1 (Homo sapiens, UniProt Q5SQQ9 86-172, T142I) (Q5SQQ9 86-172 T142I): as the sequence (Q5SQQ9 86-172) above, with T57I counted along it
# VAX1 [11] = molecular target: VAX1 (Homo sapiens, UniProt Q5SQQ9 86-172, K157R)
# Sequence of VAX1 (Homo sapiens, UniProt Q5SQQ9 86-172, K157R) (Q5SQQ9 86-172 K157R): as the sequence (Q5SQQ9 86-172) above, with K72R counted along it
# ALX1 [12] = molecular target: ALX1 (Homo sapiens, UniProt Q15699 118-204, L144V)
# Sequence of ALX1 (Homo sapiens, UniProt Q15699 118-204, L144V) (Q15699 118-204 L144V): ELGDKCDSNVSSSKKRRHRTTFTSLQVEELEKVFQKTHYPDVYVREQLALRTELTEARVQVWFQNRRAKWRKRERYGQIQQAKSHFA
# ALX1 [13] = molecular target: ALX1 (Homo sapiens, UniProt Q15699 118-204, L144R)
# Sequence of ALX1 (Homo sapiens, UniProt Q15699 118-204, L144R) (Q15699 118-204 L144R): as the sequence (Q15699 118-204 L144V) above, with V27R counted along it
# ALX1 [14] = molecular target: ALX1 (Homo sapiens, UniProt Q15699 118-204)
# Sequence of ALX1 (Homo sapiens, UniProt Q15699 118-204) (Q15699 118-204): as the sequence (Q15699 118-204 L144V) above, with V27L counted along it
# HOXA2 [15] = molecular target: HOXA2 (Homo sapiens, UniProt O43364 129-215, R185T)
# Sequence of HOXA2 (Homo sapiens, UniProt O43364 129-215, R185T) (O43364 129-215 R185T): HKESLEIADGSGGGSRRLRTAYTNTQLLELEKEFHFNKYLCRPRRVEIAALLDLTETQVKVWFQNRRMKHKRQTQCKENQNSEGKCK
# HOXA2 [16] = molecular target: HOXA2 (Homo sapiens, UniProt O43364 129-215, R185K)
# Sequence of HOXA2 (Homo sapiens, UniProt O43364 129-215, R185K) (O43364 129-215 R185K): as the sequence (O43364 129-215 R185T) above, with T57K counted along it
# HOXA2 [17] = molecular target: HOXA2 (Homo sapiens, UniProt O43364 129-215, Y150S)
# Sequence of HOXA2 (Homo sapiens, UniProt O43364 129-215, Y150S) (O43364 129-215 Y150S): as the sequence (O43364 129-215 R185T) above, with Y22S, T57R counted along it
# HOXA2 [18] = molecular target: HOXA2 (Homo sapiens, UniProt O43364 129-215)
# Sequence of HOXA2 (Homo sapiens, UniProt O43364 129-215) (O43364 129-215): as the sequence (O43364 129-215 R185T) above, with T57R counted along it
# HOXB6 [19] = molecular target: HOXB6 (Homo sapiens, UniProt P17509 132-218, K202E)
# Sequence of HOXB6 (Homo sapiens, UniProt P17509 132-218, K202E) (P17509 132-218 K202E): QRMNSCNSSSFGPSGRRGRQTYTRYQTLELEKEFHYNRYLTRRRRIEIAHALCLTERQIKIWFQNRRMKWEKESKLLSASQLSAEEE
# HOXB6 [20] = molecular target: HOXB6 (Homo sapiens, UniProt P17509 132-218)
# Sequence of HOXB6 (Homo sapiens, UniProt P17509 132-218) (P17509 132-218): as the sequence (P17509 132-218 K202E) above, with E71K counted along it
# MSX2 [21] = molecular target: MSX2 (Homo sapiens, UniProt P35548 130-214, R199I)
# Sequence of MSX2 (Homo sapiens, UniProt P35548 130-214, R199I) (P35548 130-214 R199I): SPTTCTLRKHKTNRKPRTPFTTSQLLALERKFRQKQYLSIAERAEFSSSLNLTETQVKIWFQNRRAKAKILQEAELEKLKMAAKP
# MSX2 [22] = molecular target: MSX2 (Homo sapiens, UniProt P35548 130-214)
# Sequence of MSX2 (Homo sapiens, UniProt P35548 130-214) (P35548 130-214): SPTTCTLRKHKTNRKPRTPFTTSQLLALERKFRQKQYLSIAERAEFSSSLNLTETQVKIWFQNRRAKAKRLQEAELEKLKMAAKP
# MSX2 [23] = molecular target: MSX2 (Homo sapiens, UniProt P35548 130-214, F161Y)
# Sequence of MSX2 (Homo sapiens, UniProt P35548 130-214, F161Y) (P35548 130-214 F161Y): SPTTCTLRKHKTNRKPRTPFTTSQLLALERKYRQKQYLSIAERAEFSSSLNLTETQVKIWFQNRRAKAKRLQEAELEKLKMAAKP
sequence,measurement,setting,value
CCGGGACC,binding signal,VENTX [1],"8.02 upbm affinity estimate (log intensity, higher = more binding, comparable within an allelic series)"
same,binding signal,VENTX [2],"8.2 upbm affinity estimate (log intensity, higher = more binding, comparable within an allelic series)"
same,binding signal,VENTX [3],"7.98 upbm affinity estimate (log intensity, higher = more binding, comparable within an allelic series)"
same,binding signal,HOXD13 [4],"9.46 upbm affinity estimate (log intensity, higher = more binding, comparable within an allelic series)"
same,binding signal,NKX2-6 [5],"9.14 upbm affinity estimate (log intensity, higher = more binding, comparable within an allelic series)"
same,binding signal,HOXD13 [6],"9.43 upbm affinity estimate (log intensity, higher = more binding, comparable within an allelic series)"
same,binding signal,HOXD13 [7],"9.37 upbm affinity estimate (log intensity, higher = more binding, comparable within an allelic series)"
same,binding signal,NKX2-6 [8],"9.26 upbm affinity estimate (log intensity, higher = more binding, comparable within an allelic series)"
CCCATTAG,binding signal,VENTX [1],"12.1 upbm affinity estimate (log intensity, higher = more binding, comparable within an allelic series)"
same,binding signal,VENTX [2],"13 upbm affinity estimate (log intensity, higher = more binding, comparable within an allelic series)"
same,binding signal,VENTX [3],"11.9 upbm affinity estimate (log intensity, higher = more binding, comparable within an allelic series)"
same,binding signal,VAX1 [9],"12.6 upbm affinity estimate (log intensity, higher = more binding, comparable within an allelic series)"
same,binding signal,VAX1 [10],"12 upbm affinity estimate (log intensity, higher = more binding, comparable within an allelic series)"
same,binding signal,VAX1 [11],"12.3 upbm affinity estimate (log intensity, higher = more binding, comparable within an allelic series)"
AGTCTGCC,binding signal,VENTX [1],"8.03 upbm affinity estimate (log intensity, higher = more binding, comparable within an allelic series)"
same,binding signal,VENTX [2],"8.12 upbm affinity estimate (log intensity, higher = more binding, comparable within an allelic series)"
same,binding signal,VENTX [3],"8.07 upbm affinity estimate (log intensity, higher = more binding, comparable within an allelic series)"
same,binding signal,ALX1 [12],"6.46 upbm affinity estimate (log intensity, higher = more binding, comparable within an allelic series)"
same,binding signal,ALX1 [13],"6.59 upbm affinity estimate (log intensity, higher = more binding, comparable within an allelic series)"
same,binding signal,ALX1 [14],"6.61 upbm affinity estimate (log intensity, higher = more binding, comparable within an allelic series)"
GGCGGCCC,binding signal,VENTX [1],"8.11 upbm affinity estimate (log intensity, higher = more binding, comparable within an allelic series)"
same,binding signal,VENTX [2],"8.22 upbm affinity estimate (log intensity, higher = more binding, comparable within an allelic series)"
same,binding signal,VENTX [3],"8.03 upbm affinity estimate (log intensity, higher = more binding, comparable within an allelic series)"
same,binding signal,HOXA2 [15],"7.21 upbm affinity estimate (log intensity, higher = more binding, comparable within an allelic series)"
same,binding signal,HOXA2 [16],"9.97 upbm affinity estimate (log intensity, higher = more binding, comparable within an allelic series)"
same,binding signal,HOXA2 [17],"10.3 upbm affinity estimate (log intensity, higher = more binding, comparable within an allelic series)"
same,binding signal,HOXA2 [18],"7.16 upbm affinity estimate (log intensity, higher = more binding, comparable within an allelic series)"
ACGCCGCC,binding signal,VENTX [1],"8.33 upbm affinity estimate (log intensity, higher = more binding, comparable within an allelic series)"
same,binding signal,VENTX [2],"8.43 upbm affinity estimate (log intensity, higher = more binding, comparable within an allelic series)"
same,binding signal,VENTX [3],"8.35 upbm affinity estimate (log intensity, higher = more binding, comparable within an allelic series)"
same,binding signal,NKX2-6 [5],"9.13 upbm affinity estimate (log intensity, higher = more binding, comparable within an allelic series)"
same,binding signal,NKX2-6 [8],"9.22 upbm affinity estimate (log intensity, higher = more binding, comparable within an allelic series)"
CCGCTGGC,binding signal,VENTX [1],"7.68 upbm affinity estimate (log intensity, higher = more binding, comparable within an allelic series)"
same,binding signal,VENTX [2],"7.51 upbm affinity estimate (log intensity, higher = more binding, comparable within an allelic series)"
same,binding signal,VENTX [3],"7.74 upbm affinity estimate (log intensity, higher = more binding, comparable within an allelic series)"
same,binding signal,HOXB6 [19],"8.89 upbm affinity estimate (log intensity, higher = more binding, comparable within an allelic series)"
same,binding signal,VAX1 [9],"6.67 upbm affinity estimate (log intensity, higher = more binding, comparable within an allelic series)"
same,binding signal,VAX1 [10],"7.05 upbm affinity estimate (log intensity, higher = more binding, comparable within an allelic series)"
same,binding signal,VAX1 [11],"6.73 upbm affinity estimate (log intensity, higher = more binding, comparable within an allelic series)"
same,binding signal,HOXB6 [20],"8.76 upbm affinity estimate (log intensity, higher = more binding, comparable within an allelic series)"
CCGCGGTC,binding signal,VENTX [1],"7.69 upbm affinity estimate (log intensity, higher = more binding, comparable within an allelic series)"
same,binding signal,VENTX [2],"7.87 upbm affinity estimate (log intensity, higher = more binding, comparable within an allelic series)"
same,binding signal,VENTX [3],"7.89 upbm affinity estimate (log intensity, higher = more binding, comparable within an allelic series)"
same,binding signal,MSX2 [21],"9.33 upbm affinity estimate (log intensity, higher = more binding, comparable within an allelic series)"
same,binding signal,MSX2 [22],"9.33 upbm affinity estimate (log intensity, higher = more binding, comparable within an allelic series)"
same,binding signal,MSX2 [23],"9.33 upbm affinity estimate (log intensity, higher = more binding, comparable within an allelic series)"
